Results from PubChem BioAssay (NCATS).
Where “and” joins values, the source holds several entries; their conditions need not be identical. Identical values can stand only once. Results filed as inconclusive are left out. Calls of active or inactive are those of the source. Unless noted, the call rests on the fitted dose curve.

Legend:
[1] = molecular target: Peroxisome proliferator-activated receptor delta (Homo sapiens) (UniProt Q03181); assay: qHTS assay for small molecule agonists of peroxisome proliferator-activated receptor delta signaling (AID 588534);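 further: 0% = DMSO basal wells and 100% = positive control agonist at 10 µM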
Peroxisome proliferator-activated receptor delta (Homo sapiens), sequence (Q03181 whole entry, looked up): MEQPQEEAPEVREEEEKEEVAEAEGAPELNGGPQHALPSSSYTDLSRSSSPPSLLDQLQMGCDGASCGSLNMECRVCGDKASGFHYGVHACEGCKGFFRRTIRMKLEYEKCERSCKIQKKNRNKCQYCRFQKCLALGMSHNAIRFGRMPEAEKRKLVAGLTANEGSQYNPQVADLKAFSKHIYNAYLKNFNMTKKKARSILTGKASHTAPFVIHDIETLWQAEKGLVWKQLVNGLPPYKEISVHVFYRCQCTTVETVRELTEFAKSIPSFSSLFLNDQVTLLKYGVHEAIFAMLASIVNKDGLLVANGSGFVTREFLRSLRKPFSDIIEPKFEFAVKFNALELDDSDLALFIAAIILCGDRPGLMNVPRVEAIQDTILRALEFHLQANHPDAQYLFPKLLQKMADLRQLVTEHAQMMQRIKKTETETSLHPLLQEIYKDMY
In short: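 Fluorescence from CCF4 substrate cleavage by beta-lactamase reporter, read 2 hrs at RT, measured agonist activity. Compounds were tested with 18 hrs exposure at 37 C. Concentration-response data fitted to Hill equation.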

[2] = qHTS assay for small molecule antagonists of peroxisome proliferator-activated receptor delta signaling (AID 588535; active means well fitted inhibition curve with a large enough effect in the signal ratio, with a control signal flat, not every such curve was filed as active; the % refers to the signal ratio;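 on max response: cells co-treated with a PPAR-delta agonist as stimulator during compound exposure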); conditions: HEK293T PPARd-UAS-bla, beta-lactamase FRET ratio, 18 h; 460 nm channel
In short: (§1)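 HEK293T PPAR-delta-UAS-bla cells, 4000/well, 2% charcoal/dextran FBS; 5 h 37 C; cpd titration; 18 h 37 C; CCF4 2 h RT; FI 460/530 nm; Hill fit → IC50, efficacy.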

[3] = molecular target: Peroxisome proliferator-activated receptor delta (Homo sapiens) (UniProt Q03181); assay: as above
In short: as §1

[4] = molecular target: Peroxisome proliferator-activated receptor gamma (Homo sapiens) (UniProt P37231); assay: qHTS assay for small molecule agonists of peroxisome proliferator-activated receptor gamma signaling (AID 588536; active means well fitted curve in the direction sought with a large enough effect in the signal ratio, with a control signal flat, not every such curve was filed as active; the % refers to the signal ratio;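 further: 0% = DMSO basal wells and 100% = rosiglitazone at 2 µM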)
Peroxisome proliferator-activated receptor gamma (Homo sapiens), sequence (P37231 whole entry, looked up): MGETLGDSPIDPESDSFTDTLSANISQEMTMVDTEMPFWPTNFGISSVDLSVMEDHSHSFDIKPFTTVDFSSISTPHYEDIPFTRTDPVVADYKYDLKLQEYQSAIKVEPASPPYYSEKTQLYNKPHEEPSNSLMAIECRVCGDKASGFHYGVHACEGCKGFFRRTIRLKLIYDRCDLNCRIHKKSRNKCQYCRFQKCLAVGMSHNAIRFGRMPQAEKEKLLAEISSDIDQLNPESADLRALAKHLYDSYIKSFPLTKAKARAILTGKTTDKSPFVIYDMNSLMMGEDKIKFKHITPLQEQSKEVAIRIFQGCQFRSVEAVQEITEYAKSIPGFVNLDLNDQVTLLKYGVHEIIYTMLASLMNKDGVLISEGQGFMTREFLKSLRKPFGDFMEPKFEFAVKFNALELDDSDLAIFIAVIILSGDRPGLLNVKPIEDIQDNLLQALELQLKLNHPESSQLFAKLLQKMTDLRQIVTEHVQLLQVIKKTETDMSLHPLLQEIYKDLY
In short: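 Test agents, titrated, stimulated HEK293 UAS-bla cells overnight (16 h, 37 C). Substrate CCF4 was then added for two hours at room temperature before fluorescence reading.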

[5] = molecular target: Retinoic acid receptor RXR-alpha (Homo sapiens) (UniProt P19793); assay: qHTS assay for small molecule agonists of retinoid X receptor alpha signaling (AID 588544);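 further: 0% = DMSO basal wells and 100% = reference agonist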
Retinoic acid receptor RXR-alpha (Homo sapiens), sequence (P19793 whole entry, looked up): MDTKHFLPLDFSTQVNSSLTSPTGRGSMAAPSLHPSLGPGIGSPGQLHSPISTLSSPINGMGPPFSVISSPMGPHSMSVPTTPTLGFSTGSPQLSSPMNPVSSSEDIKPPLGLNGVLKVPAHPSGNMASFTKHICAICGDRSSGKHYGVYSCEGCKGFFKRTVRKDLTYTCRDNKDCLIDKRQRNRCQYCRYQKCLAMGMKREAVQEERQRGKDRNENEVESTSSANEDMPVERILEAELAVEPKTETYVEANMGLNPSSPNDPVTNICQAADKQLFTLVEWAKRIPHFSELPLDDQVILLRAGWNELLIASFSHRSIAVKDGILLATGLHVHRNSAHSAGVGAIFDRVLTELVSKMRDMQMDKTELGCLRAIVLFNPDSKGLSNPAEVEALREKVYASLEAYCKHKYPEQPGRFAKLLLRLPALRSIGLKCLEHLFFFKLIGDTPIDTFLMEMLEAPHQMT

[6] = molecular target: Thyroid hormone receptor beta (Homo sapiens) (UniProt P10828); assay: qHTS assay for small molecule agonists of thyroid hormone receptor beta signaling (AID 588545);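 further: 0% = DMSO only and 100% = 10 nM T3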
Thyroid hormone receptor beta (Homo sapiens), sequence (P10828 whole entry, looked up): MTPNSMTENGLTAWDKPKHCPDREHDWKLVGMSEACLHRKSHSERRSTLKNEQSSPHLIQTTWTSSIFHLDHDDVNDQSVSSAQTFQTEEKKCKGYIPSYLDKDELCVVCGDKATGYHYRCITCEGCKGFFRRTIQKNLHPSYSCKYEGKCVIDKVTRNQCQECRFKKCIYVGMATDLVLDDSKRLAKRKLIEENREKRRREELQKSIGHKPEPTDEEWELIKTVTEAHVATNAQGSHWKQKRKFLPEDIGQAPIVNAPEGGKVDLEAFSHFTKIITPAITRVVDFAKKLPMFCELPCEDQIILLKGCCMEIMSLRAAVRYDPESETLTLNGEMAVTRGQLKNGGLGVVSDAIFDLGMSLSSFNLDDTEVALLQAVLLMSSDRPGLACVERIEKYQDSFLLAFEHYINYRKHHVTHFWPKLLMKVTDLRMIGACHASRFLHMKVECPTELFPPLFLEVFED
In short: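 Compounds were tested as agonists in TR-UAS-bla-GripTite HEK 293 cells. After 18 hrs at 37 C, CCF4 substrate was added and fluorescence read after 2 hrs at room temperature.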

[7] = qHTS assay for small molecule antagonists of retinoid X receptor alpha signaling (AID 588546; active means well fitted inhibition curve with a large enough effect in the signal ratio, with a control signal flat, not every such curve was filed as active; the % refers to the signal ratio;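 further: cells stimulated with 9-cis-retinoic acid as agonist; on the % scale 0 is the no-effect control and ±100 the full control effect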); conditions: HEK293T RXRa-UAS-bla, beta-lactamase ratio, antagonist mode; measured here: W530 green channel, cytotoxicity proxy
In short: (§2)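 Beta-lactamase reporter inhibition, read as CCF4 fluorescence ratio (ex 405, em 460/530 nm) after 2 h at RT. HEK293T UAS-bla cells, 2500/well, were stimulated with 9-cis-RA at 500 or 100 nM final alongside test compound for 18 h at 37 C.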

[8] = molecular target: Retinoic acid receptor RXR-alpha (Homo sapiens) (UniProt P19793); assay: as above; conditions: HEK293T RXRa-UAS-bla, beta-lactamase ratio, antagonist mode
In short: as §2

[9] = qHTS assay for small molecule activators of the p53 signaling pathway (AID 651743; active means well fitted activation curve with a large enough effect in the signal ratio, not every such curve was filed as active; the % refers to the signal ratio; further: series mostly up to about 92 µM; % of control where 0% means no effect); conditions: HCT-116 p53RE-bla, beta-lactamase FRET ratio, 16 h; activation: stronger effect = higher value
In short: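 Read-out is fluorescence intensity from the LiveBLAzer B/G FRET substrate, added for 2 hours at room temperature after HCT-116 p53RE-bla cells had been incubated with compounds for 16 hours at 37 C.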

[10] = qHTS assay for environmental chemicals that activate the Aryl hydrocarbon Receptor (AhR) signaling pathway (AID 651777; active means well fitted curve in the direction sought with a large enough effect; an effect the other way counts as inactive or inconclusive; further: % of control where 0% means no effect; nearly all actives have a fitted effect of over 15% in size); conditions: 1A2-DRE human hepatoma cells, luciferase, 24 h; activation: stronger effect = higher value
In short: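 Quantitative HTS in stably transfected human liver-derived cells whose luciferase gene sits downstream of the CYP1A2 promoter and dioxin response element. After 24 hr exposure at 37 C, One-Glo luminescence was measured.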

[11] = molecular target: Peroxisome proliferator-activated receptor alpha (Homo sapiens) (UniProt Q07869); assay: qHTS assay for small molecule agonists of the peroxisome proliferator-activated receptor alpha (PPARalpha) signaling pathway (AID 651778; active means well fitted curve in the direction sought with a large enough effect; an effect the other way counts as inactive or inconclusive; further: % of control where 0% means no effect); conditions: PathHunter PPARalpha complementation, chemiluminescence, 6 h; max response: stronger effect = higher value
Peroxisome proliferator-activated receptor alpha (Homo sapiens), sequence (Q07869 whole entry, looked up): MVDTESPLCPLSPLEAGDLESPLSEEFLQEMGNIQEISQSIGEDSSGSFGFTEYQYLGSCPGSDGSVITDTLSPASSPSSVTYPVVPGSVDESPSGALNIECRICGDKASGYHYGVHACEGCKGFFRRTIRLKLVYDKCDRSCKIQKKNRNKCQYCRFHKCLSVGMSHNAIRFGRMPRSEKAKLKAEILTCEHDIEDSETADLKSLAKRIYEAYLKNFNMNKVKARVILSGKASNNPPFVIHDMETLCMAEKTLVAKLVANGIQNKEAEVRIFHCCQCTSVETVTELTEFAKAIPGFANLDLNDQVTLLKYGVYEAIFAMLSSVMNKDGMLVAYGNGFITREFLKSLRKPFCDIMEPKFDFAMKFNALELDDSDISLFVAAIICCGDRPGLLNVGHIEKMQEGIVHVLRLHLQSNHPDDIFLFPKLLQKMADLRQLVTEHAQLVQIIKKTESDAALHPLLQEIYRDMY
In short: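 Chemiluminescence from complemented enzyme reported PPARalpha activation in cells after 6 hr of compound treatment at 37 C. The detection reagent was incubated for 60 min at room temperature, and compounds were scored as agonists.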

[12] = qHTS assay for small molecule agonists of the antioxidant response element (ARE) signaling pathway measured by Nrf2-dependant transcriptional activity - cell viability counter screen (AID 720653; active means well fitted curve in the direction sought with a large enough effect in the repeat runs; an effect the other way counts as inactive or inconclusive; further: potency means the concentration at half of the fitted maximal effect; on max response: on the % scale 0 is the no-effect control and ±100 the full control effect); conditions: ARE-bla HepG2 viability, CellTiter-Glo ATP luminescence, 16 h; max response: stronger effect = lower value
In short: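 Cytotoxicity counter screen: intracellular ATP quantified by CellTiter-Glo luminescence in the same ARE-bla HepG2 plates, after 16 h compound exposure and a 2 h beta-lactamase substrate step.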

[13] = qHTS assay for cell viability of the p53RE-bla HCT-116 cell line (AID 743292; active means well fitted curve in the direction sought with a large enough effect; an effect the other way counts as inactive or inconclusive; further: on the % scale 0 is the no-effect control and ±100 the full control effect; nearly all actives have a fitted effect of over 55% in size)
In short: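 Viability of compound-treated p53RE-bla HCT-116 cells is taken from ATP-dependent luciferase luminescence. Treatment lasts 16 h at 37 C after a 5 h settling period; detection follows 30 min at room temperature.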

[14] = molecular target: Glucocorticoid receptor (Homo sapiens) (UniProt P04150); assay: qHTS assay for small molecule agonists of glucocorticoid receptor signaling (AID 588532; active means well fitted curve in the direction sought with a large enough effect in the signal ratio, with a control signal flat; the % refers to the signal ratio;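 further: 100% = dexamethasone at 0.1 µM and 0% = DMSO only wells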); conditions: HeLa MMTV-bla, beta-lactamase ratio, agonist, 18 h; activation: stronger effect = higher value, percent of dexamethasone control, DMSO zero
Glucocorticoid receptor (Homo sapiens), sequence (P04150 whole entry, looked up): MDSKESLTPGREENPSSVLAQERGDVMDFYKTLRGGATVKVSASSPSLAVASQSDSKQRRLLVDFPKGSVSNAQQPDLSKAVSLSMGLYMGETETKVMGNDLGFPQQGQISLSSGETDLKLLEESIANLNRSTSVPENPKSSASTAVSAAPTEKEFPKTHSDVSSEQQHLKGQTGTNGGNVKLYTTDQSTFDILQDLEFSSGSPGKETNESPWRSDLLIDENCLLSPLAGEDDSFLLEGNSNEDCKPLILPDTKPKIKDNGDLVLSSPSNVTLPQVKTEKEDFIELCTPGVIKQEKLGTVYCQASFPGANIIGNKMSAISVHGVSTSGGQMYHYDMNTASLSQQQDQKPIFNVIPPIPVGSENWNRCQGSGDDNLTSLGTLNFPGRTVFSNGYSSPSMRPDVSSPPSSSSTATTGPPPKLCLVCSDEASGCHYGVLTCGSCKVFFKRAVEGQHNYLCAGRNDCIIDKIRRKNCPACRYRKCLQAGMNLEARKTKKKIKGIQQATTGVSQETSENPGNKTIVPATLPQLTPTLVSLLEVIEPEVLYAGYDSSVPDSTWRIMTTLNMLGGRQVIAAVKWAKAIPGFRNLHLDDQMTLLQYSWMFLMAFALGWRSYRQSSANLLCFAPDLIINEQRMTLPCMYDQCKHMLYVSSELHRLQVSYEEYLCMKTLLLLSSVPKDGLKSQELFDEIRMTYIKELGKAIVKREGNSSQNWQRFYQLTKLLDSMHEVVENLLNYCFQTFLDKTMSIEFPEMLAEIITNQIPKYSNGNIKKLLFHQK
In short: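 Quantitative HTS using CellSensor MMTV-bla HeLa cells in charcoal/dextran-treated serum; compounds tested up to 92 uM. After 18 h at 37 C, CCF4 dye reported reporter induction.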

[15] = molecular target: Peroxisome proliferator-activated receptor gamma (Homo sapiens) (UniProt P37231); assay: qHTS assay for small molecule antagonists of peroxisome proliferator-activated receptor gamma signaling (AID 588537; active means well fitted inhibition curve with a large enough effect in the signal ratio, with a control signal flat, not every such curve was filed as active; the % refers to the signal ratio;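 further: reporter cells co-stimulated with 50 nM rosiglitazone agonist during compound treatment; % of control where 0% means no effect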)
In short: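 Antagonist mode, beta-lactamase reporter in HEK293; charcoal/dextran FBS 1%; 3000 cells/well, 37 C 6-6.5 h; cpd titration + rosiglitazone 50 nM final, 16 h 37 C; CCF4, 2 h RT; 460/530 nm; Hill fit → IC50, efficacy.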

[16] = qHTS assay for small molecule agonists of the antioxidant response element (ARE) signaling pathway measured by Nrf2-dependant transcriptional activity (AID 720636; active means well fitted curve in the direction sought with a large enough effect in the repeat runs; an effect the other way counts as inactive or inconclusive; further: % of control where 0% means no effect)
In short: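 Quantitative HTS format in HepG2 cells stably expressing an ARE-luciferase reporter; 16 hr compound treatment at 37 C, luciferase signal detected with ONE-Glo.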

[17] = molecular target: Nuclear receptor subfamily 1 group I member 2 (Rattus norvegicus) (UniProt Q9R1A7); assay: qHTS assay for small molecule activators of the rat pregnane X receptor (rPXR) signaling pathway (AID 651751; call rule not given here; further: 0% is about no effect); conditions: rPXR reporter cells, luciferase (One-Glo), 24 h
Nuclear receptor subfamily 1 group I member 2 (Rattus norvegicus), sequence (Q9R1A7 whole entry, looked up): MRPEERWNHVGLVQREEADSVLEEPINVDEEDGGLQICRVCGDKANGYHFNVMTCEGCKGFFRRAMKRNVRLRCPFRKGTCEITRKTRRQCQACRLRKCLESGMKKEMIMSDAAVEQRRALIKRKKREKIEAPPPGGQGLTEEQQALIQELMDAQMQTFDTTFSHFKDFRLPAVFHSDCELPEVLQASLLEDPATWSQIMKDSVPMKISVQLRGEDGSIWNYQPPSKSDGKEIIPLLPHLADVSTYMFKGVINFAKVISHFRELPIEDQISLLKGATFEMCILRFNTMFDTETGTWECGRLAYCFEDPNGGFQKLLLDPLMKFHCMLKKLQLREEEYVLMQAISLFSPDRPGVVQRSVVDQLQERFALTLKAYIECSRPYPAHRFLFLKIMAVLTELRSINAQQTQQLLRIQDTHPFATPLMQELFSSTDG

[18] = qHTS assay for cell viability of HEK293 cells (AID 743288; active means well fitted curve in the direction sought with a large enough effect; an effect the other way counts as inactive or inconclusive; further: nearly all actives have a fitted effect of over 50% in size; further: potency means the concentration at half of the fitted maximal effect; on max response: on the % scale 0 is the no-effect control and ±100 the full control effect); conditions: ATP luminescence (CellTiter-Glo), 18 h; max response: stronger effect = lower value
In short: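 Luminescent ATP quantitation served as the viability read-out. Cells (parental HEK293, 2,000/well) received compounds after at least 5 h at 37 C and were exposed for 18 h before a 30 min room-temperature reagent step.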

[19] = molecular target: Vitamin D3 receptor (Homo sapiens) (UniProt P11473); assay: qHTS assay for small molecule antagonists of vitamin D receptor signaling (AID 588541);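 further: receptor activated by calcitriol during compound treatment; series mostly up to about 77 µM; on the % scale 0 is the no-effect control and ±100 the full control effect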
Vitamin D3 receptor (Homo sapiens), sequence (P11473 whole entry, looked up): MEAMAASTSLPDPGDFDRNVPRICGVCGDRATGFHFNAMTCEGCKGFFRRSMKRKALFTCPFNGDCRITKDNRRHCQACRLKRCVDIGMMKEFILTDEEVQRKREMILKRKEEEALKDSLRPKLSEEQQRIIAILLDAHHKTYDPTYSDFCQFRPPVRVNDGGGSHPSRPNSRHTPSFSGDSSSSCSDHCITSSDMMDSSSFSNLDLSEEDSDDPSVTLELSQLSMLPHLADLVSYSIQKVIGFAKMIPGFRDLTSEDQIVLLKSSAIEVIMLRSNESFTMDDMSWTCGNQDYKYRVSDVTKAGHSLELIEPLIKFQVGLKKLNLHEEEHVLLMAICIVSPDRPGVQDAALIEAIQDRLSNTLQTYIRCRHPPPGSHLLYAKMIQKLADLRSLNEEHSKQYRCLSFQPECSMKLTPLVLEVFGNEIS
In short: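 Antagonist-mode beta-lactamase reporter assay: HEK293T VDR-UAS-bla cells were exposed to titrated compound alongside 1-alpha,25-dihydroxyvitamin D3 at 3 nM final for 16 h. Values were normalized to the 50 nM agonist control and DMSO basal, with IC50 and efficacy from Hill equation fits.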

[20] = molecular target: Vitamin D3 receptor (Homo sapiens) (UniProt P11473); assay: qHTS assay for small molecule agonists of vitamin D receptor signaling (AID 588543);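 further: 0% = DMSO basal and 100% = reference agonist control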
In short: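 Measured: β-lactamase reporter activity (CCF4, 405 nm excitation, 460/530 nm emission) in HEK293T VDR-UAS-bla cells after 16 h compound exposure at 37 °C. Normalization against 50 nM 1α,25-dihydroxyvitamin D3 and DMSO; Hill-fit EC50.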

Cc1cccc2sc3nncn3c12
inactive: outcome [1] | Potency [3] | Potency [4] | Potency [5] | Potency [6] | max response [8] 2.1% | activation [9] 2.35% | activation [10] -0.0294% | max response [11] -0.811% | max response [12] 0.787% | Potency [13]
26.1%: max response [2]
-10.6%: max response [7]

N#CN=C1SCCN1Cc1ccc(Cl)nc1
-7.22%: max response [7]
8.04%: max response [2]
inactive: activation [14] 0.0374% | outcome [1] | Potency [3] | Potency [4] | Potency [15] | Potency [5] | Potency [6] | max response [8] -3.64% | activation [9] 1.82% | activation [10] 1.96% | max response [11] -1.13% | Potency [16] | max response [12] -4.44% | Potency [13] | max response [17] 2.62%

O=C(O)C(F)(F)C(F)(F)C(F)(F)C(F)(F)C(F)(F)C(F)(F)C(F)(F)C(F)(F)C(F)(F)F
-7.72%: max response [7]
inactive: outcome [1] | Potency [3] | Potency [4] | Potency [15] | Potency [5] | Potency [6] | max response [8] 20.8% | activation [9] 5.35% | activation [10] -2.6% and 0.106% | max response [11] -0.9% and 3.39% | Potency [16] | max response [12] -6.6% and -12.4% | max response [18] -5.33% and -8.2% | Potency [13] | max response [17] -0.489% and -1.36%
7.25% and 27.2%: max response [2]

CCOC(=O)COc1cc(-c2nn(C)c(OC(F)F)c2Cl)c(F)cc1Cl
58.4%: max response [2]
16.9%: max response [7]
inactive: activation [14] -3.65% | Potency [3] | Potency [19] | Potency [5] | Potency [6] | max response [8] -15.1% | activation [9] -1.21% | max response [11] -0.355% | Potency [16] | max response [12] 13.2% | max response [18] -5.44% | Potency [13] | max response [17] 0.553%

CCC[CH2][Sn](=[O])[CH2]CCC
inactive: activation [14] -3.35% | outcome [1] | Potency [3] | Potency [4] | Potency [15] | Potency [19] | outcome [20] | Potency [5] | Potency [6] | max response [8] -4.87% | activation [9] 2.27% | activation [10] 3.37% | max response [11] -3.37% | Potency [16] | max response [12] 5.71% | max response [18] -6.83% | Potency [13] | max response [17] 4.58%
0.661%: max response [2]
-4.07%: max response [7]

CNC(=O)N(C)c1nc2ccccc2s1
inactive: outcome [1] | Potency [4] | Potency [15] | Potency [19] | outcome [20] | Potency [5] | Potency [6] | max response [8] -2.41% | max response [11] -2.93% | max response [12] -8.17% | max response [18] -16.4% | Potency [13]
0.29%: max response [7]

O=[N+]([O-])c1ccc(Cl)c([N+](=O)[O-])c1
active: Potency [12] 44.7 µM | Potency [18] 50.1 µM
inactive: activation [14] 0.437% | outcome [1] | Potency [15] | max response [11] -3.79% | Potency [16] | Potency [13] | max response [17] -13.5%

CCC(C)(C)c1cc(-n2nc3ccccc3n2)c(O)c(C(C)(C)CC)c1
-9.56%: max response [2]
inactive: activation [14] 2.15% | Potency [3] | Potency [19] | outcome [20] | Potency [5] | Potency [6] | max response [8] 11.8% | activation [10] 0.0202% | max response [11] 0.0334% | max response [12] -12.9% | max response [18] -9.99% | Potency [13] | max response [17] -0.463%
-14%: max response [7]

Cc1nn(-c2cc(NS(C)(=O)=O)c(Cl)cc2Cl)c(=O)n1C(F)F
-3.07%: max response [7]
-1.23%: max response [2]
inactive: outcome [1] | Potency [3] | Potency [4] | Potency [15] | Potency [19] | outcome [20] | Potency [5] | Potency [6] | max response [8] -28.1% | activation [9] -4.43% | max response [11] -0.197% | Potency [16] | max response [12] 1.41% | Potency [13] | max response [17] -0.675%

CC1(C)[C@H](C(=O)O[C@H](C#N)c2cccc(Oc3ccccc3)c2)[C@@H]1C=C(Br)Br
inactive: outcome [1] | Potency [3] | Potency [5] | Potency [6] | activation [10] -1.98% | max response [11] -0.333% | Potency [16] | max response [12] -10.6% | max response [18] -19% | Potency [13]
6.87%: max response [2]
